# The supplement of paper PMC8728848
# This excerpt belongs to a sample that is enriched for the strongest signals.
# How the values were obtained:
# Assay in all cases: glycan array binding signal (z-score within array); higher = stronger binding
# Conditions in all cases: glycan notation: IUPAC condensed, linker removed
# [1] = biological target: Fuc(a1-2)Gal(b1-4)Glc6S
# Outline: (§1)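 From the Consortium for Functional Glycomics database, 3228 arrays were curated, keeping only those whose protein sequence was available. Binding is given as a within-array Z-score averaged across arrays sharing a protein sequence and across linkers. Negative Z-scores can be read as non-binding.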
# [2] = biological target: Fuc(a1-2)Gal(b1-4)GlcNAc(b1-2)Man
# Outline: as §1
# [3] = biological target: Fuc(a1-2)Gal(b1-4)GlcNAc(b1-2)Man(a1-3)[Fuc(a1-2)Gal(b1-4)GlcNAc(b1-2)Man(a1-6)]Man(b1-4)GlcNAc(b1-4)[Fuc(a1-6)]GlcNAc
# Outline: as §1
# [4] = biological target: Fuc(a1-2)[Gal(a1-3)]Gal(b1-3)GlcNAc(b1-2)Man(a1-3)[Fuc(a1-2)[Gal(a1-3)]Gal(b1-3)GlcNAc(b1-2)Man(a1-6)]Man(b1-4)GlcNAc(b1-4)GlcNAc
# Outline: as §1
# [5] = biological target: Fuc(a1-2)[GalNAc(a1-3)]Gal(b1-4)GlcNAc
# Outline: as §1
# [6] = biological target: Fuc(a1-2)[GalNAc(a1-3)]Gal(b1-4)GlcNAc(b1-3)Gal(b1-4)GlcNAc(b1-3)Gal(b1-4)GlcNAc
# Outline: as §1
# [7] = biological target: Gal(a1-3)Gal(b1-3)GlcNAc
# Outline: as §1
# [8] = biological target: Gal(a1-3)Gal(b1-3)GlcNAc(b1-3)GalNAc
# Outline: as §1
# [9] = biological target: Gal(a1-3)Gal(b1-4)GlcNAc(b1-2)Man(a1-3)[Gal(a1-3)Gal(b1-4)GlcNAc(b1-2)Man(a1-6)]Man(b1-4)GlcNAc(b1-4)GlcNAc
# Outline: as §1
# [10] = biological target: Gal(a1-3)Gal(b1-4)[Fuc(a1-3)]GlcNAc(b1-2)Man(a1-3)[Gal(a1-3)Gal(b1-4)[Fuc(a1-3)]GlcNAc(b1-2)Man(a1-6)]Man(b1-4)GlcNAc(b1-4)GlcNAc
# Outline: as §1
# [11] = biological target: Gal(a1-3)[Gal(a1-4)]Gal(b1-4)GlcNAc
# Outline: as §1
# [12] = biological target: Gal(a1-4)Gal(b1-4)GlcNAc(b1-2)Man(a1-3)[Gal(a1-4)Gal(b1-4)GlcNAc(b1-2)Man(a1-6)]Man(b1-4)GlcNAc(b1-4)GlcNAc
# Outline: as §1
# [13] = biological target: Gal(b1-2)Gal
# Outline: as §1
# [14] = biological target: Gal(b1-3)GalNAc(b1-4)Gal(b1-4)Glc
# Outline: as §1
# [15] = biological target: Gal(b1-3)GlcNAc
# Outline: as §1
# [16] = biological target: Gal(b1-3)GlcNAc(b1-3)Gal(b1-4)GlcNAc(b1-2)[Gal(b1-3)GlcNAc(b1-3)Gal(b1-4)GlcNAc(b1-6)]Man(a1-6)[Gal(b1-3)GlcNAc(b1-3)Gal(b1-4)GlcNAc(b1-2)Man(a1-3)]Man(b1-4)GlcNAc(b1-4)[Fuc(a1-6)]GlcNAc
# Outline: as §1
# [17] = biological target: Gal(b1-3)GlcNAc(b1-3)Gal(b1-4)[Fuc(a1-3)]GlcNAc
# Outline: as §1
# [18] = biological target: Gal(b1-4)GlcNAc
# Outline: as §1
# [19] = biological target: Gal(b1-4)GlcNAc(b1-3)Gal(b1-3)GlcNAc
# Outline: as §1
# [20] = biological target: Gal(b1-4)GlcNAc(b1-3)Gal(b1-4)Glc
# Outline: as §1
# [21] = biological target: Gal(b1-4)GlcNAc(b1-3)Gal(b1-4)GlcNAc(b1-3)Gal(b1-4)GlcNAc(b1-3)Gal(b1-4)GlcNAc(b1-2)Man(a1-3)[Gal(b1-4)GlcNAc(b1-3)Gal(b1-4)GlcNAc(b1-3)Gal(b1-4)GlcNAc(b1-3)Gal(b1-4)GlcNAc(b1-2)Man(a1-6)]Man(b1-4)GlcNAc(b1-4)GlcNAc
# Outline: as §1
# [22] = biological target: Gal(b1-4)GlcNAc(b1-3)Gal(b1-4)GlcNAc(b1-3)GalNAc
# Outline: as §1
# [23] = biological target: Gal(b1-4)GlcNAc(b1-3)[Gal(b1-4)GlcNAc(b1-6)]Gal(b1-4)GlcNAc
# Outline: as §1
# [24] = biological target: Gal(b1-4)GlcNAc(b1-6)GalNAc
# Outline: as §1
# [25] = biological target: GalNAc(a1-3)GalNAc(b1-3)Gal(a1-4)Gal(b1-4)GlcNAc
# Outline: as §1
binder,measurement,setting,value
PV12658A-bvu-496-32-496 (Bacteroides vulgatus) (protein) DLDGAITTPAAVELALNGIYYSLPGNGFNVIFPTVSGSFKAGTMWRQEIVSAGNAVYYSERMLPTLSFSDATEWDADYAVIKNANFLETACNRMSDGEFSGNRRAEVLGEIAYLRALAYFNILVRYCEFWDMNSEYGVVMRNEAPSVSNALKARSSVADSYQYILDQLEIAIEKAPDWKKLSQASKEAAKALKARVLLYAGKYTEAVAAVNDAIDTNSPLPEANYGDVFDKFSTTKEILFARVFDQKDATNTSTRQQCYGNSPTKKQGYWGPTNEYVELVGDDPRADAIFSKVDSLMDSRSSAVAYNLKSVKKLLNDANDMPVIFSRVSELYLIKAEALYRSGASISEAYAPIRKLRERAGAEIILPANNEELETAIFNEWMLELSFENWHEWFAMIRFAGYTEKPDFTRLLALNKTLREALEKEYEKSEAQGDNYYQRIIDRRIDAIPSSEISSNLECKQNPGY,glycan array binding signal (z-score),[1],-0.163
same,glycan array binding signal (z-score),[2],-0.199
same,glycan array binding signal (z-score),[3],0.201
same,glycan array binding signal (z-score),[4],3.63
same,glycan array binding signal (z-score),[5],-0.36
same,glycan array binding signal (z-score),[6],0.133
same,glycan array binding signal (z-score),[7],3.81
same,glycan array binding signal (z-score),[8],-0.252
same,glycan array binding signal (z-score),[9],4.55
same,glycan array binding signal (z-score),[10],0.883
same,glycan array binding signal (z-score),[11],1.73
same,glycan array binding signal (z-score),[12],7.57
same,glycan array binding signal (z-score),[13],-0.301
same,glycan array binding signal (z-score),[14],0.963
same,glycan array binding signal (z-score),[15],-0.316
same,glycan array binding signal (z-score),[16],6.34
same,glycan array binding signal (z-score),[17],-0.533
same,glycan array binding signal (z-score),[18],-0.258
same,glycan array binding signal (z-score),[19],-0.494
same,glycan array binding signal (z-score),[20],-0.266
same,glycan array binding signal (z-score),[21],5.64
same,glycan array binding signal (z-score),[22],3.98
same,glycan array binding signal (z-score),[23],0.41
same,glycan array binding signal (z-score),[24],-0.393
same,glycan array binding signal (z-score),[25],-0.573
